NIH3T3 tox – cytotoxic compounds in NIH 3T3 cells; NIH 3T3 viability, CellTiter-Glo ATP luminescence, 48-72 h; Potency, µM (highest dose often 96.7 µM), inactives show top-dose activity change, negative = cytotoxicity, hits mostly inhibitors; 94,000 tested, 4.3% active; note: nearly all actives have a fitted effect of over 55% in size
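Cytotoxicity was measured by CellTiter-Glo ATP luminescence after 48 or 72 h compound exposure at 37 °C. Mouse NIH 3T3 fibroblasts were seeded at 400 cells/well and dosed by 23 nL pin transfer.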
HEK293 tox – cytotoxic compounds in HEK 293 cells; 94,000 tested, 6.6% active; HEK 293 viability, ATP luminescence (CellTiter-Glo), 48-72 h; AID 1345083; Potency, µM (highest dose often 115 µM), without a hit: top-dose activity change, negative = cytotoxicity, actives largely listed as inhibitors; note: nearly all actives have a fitted effect of over 60% in size
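Cells seeded first (HEK 293, 250 cells/well), then compound added by pintool. Incubation ran 48 or 72 hr at 37 degree Celsius. CellTiter-Glo was added and luminescence imaged after 10 min at room temperature.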
NPR1 antag – antagonists of human natriuretic peptide receptor Npr1 | P16066 | HEK293 hNpr1 GloSensor cGMP, ANP-stimulated luminescence | Potency, µM (titrated, usually from 46.3 µM), without a hit: at the highest dose activity change, negative = inhibition, actives largely listed as inhibitors | 76,000 tested, 1.6% active | AID 1347048; calls by dose curve; note: nearly all actives have a fitted effect of over 60% in size
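HEK293 cells stably expressing human Npr1 and cGMP GloSensor pGS-40F, loaded 2 h with 2% GloSensor reagent, given compound 30 min at room temperature. Luminescence read before and 20 min after 0.1 nM hNppA.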
FLuc inh – blocks purified firefly luciferase enzyme activity | P08659 | purified P. pyralis luciferase, luminescence, biochemical | Potency, µM (doses to about 115 µM), actives largely listed as inhibitors | 76,000 tested, 2.5% active | AID 1347043; note: nearly all actives have a fitted effect of over 65% in size
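Luminescence read by CCD imaging after purified firefly luciferase (10nM final) was added to substrate buffer holding 10uM D-luciferin and 10uM ATP, pH 7.5, pre-dosed with compound.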
* marks the source's active call; other numbers are inactive results; i = inactive; u = inconclusive; x = no result given; ! = a repeat was not active; [ ] = dose if it differs, or a comment. A selection: hits, their analogues and other compounds. The true share with any hit is near 11%. Unless noted, calls come from the whole dose curve; as a rule, active = well fitted curve in the direction sought with a large enough effect; inconclusive = small, poorly fitted or top-dose-only effect, or another doubt; inactive = no such curve, though single readings can be large; an effect the other way counts as inactive or inconclusive. % is set by controls: 0 for no effect and ±100 for the full control effect; potency is the fitted concentration of half-maximal effect.

SMILES | NIH3T3 tox | HEK293 tox | NPR1 antag | FLuc inh
O=C(Cc1cccs1)N1CCCN(CCc2ccccc2)c2ccccc21 | 32µM* | u | -24% | i
CC(C)n1cc(CN2C[C@@H](COCC(N)=O)[C@H](c3ccncc3)C2)cn1 | -13% | u | 0% | i
N#Cc1cccc(-c2c(C(=O)NCCN3CCOCC3)nc3sccn23)c1 | -16% | 3% | x | x
COc1cccc(N2CCN(C(=O)C3CCCN(c4cnc5nccnc5c4)C3)CC2)c1 (stereo unspecified) | u | 40µM* | u | i
Cc1cc(C)n(CCC(=O)NCC2CCN(c3cc(-c4ccc(Cl)cc4)[nH]n3)CC2)n1 | 32µM* | 35µM* | -20% | i
COc1cccc(-c2ccc(CN3CCCC3C(=O)NCc3ccc(C(F)(F)F)cc3)cc2)c1 (stereo unspecified) | u | 35µM* | x | x
Cc1ccnc(NC(=O)C2CC(=O)N(c3n[nH]c4cccc(F)c34)C2)c1 (stereo unspecified) | u | 28µM* | -6% | i
Clc1ccccc1C1(c2ccnc(NCc3ccccn3)n2)CCNCC1 | -27% | u | -1% | i
Cc1ccc2oc([C@H]3CCN(Cc4cccc(Cl)c4)C3)nc2c1 | u | u | -27%[70.6 µM] | i
COc1ccc(-c2nc3c(c(-c4ccccc4)n2)CN(C(=O)c2ccccc2)CC3)cc1 | u | u | 13% | i
CC1(C)[C@H](Cc2cc(COc3ccccc3)on2)C[C@@H]1NC(=O)COc1ccccc1 | 63µM* | 50µM* | u | i
CC1=C[C@@H](CNC(=O)c2ccccc2)[C@H](C(C)C)C[C@H]1Cc1nc2ccccc2n1C | 32µM* | 25µM* | u | i
COc1ccc(NC(=O)c2ccc3c(c2)N(C)C2CCCN2C3=O)cc1OC (stereo unspecified) | -29% | u | 0% | i
Cc1cn2nc(C(=O)N3CCC(NC(=O)c4cccc(C#N)c4)CC3)cc2c(=O)[nH]1 | -11% | 0% | 16% | i
COc1ccc(CC(=O)NC2CCN(Cc3cccc(-c4ccc(F)c(F)c4)c3)CC2)cc1 | -22% | 4% | x | x
O=C(Nc1ccc(C(F)(F)F)cc1)N1CCCC(Cn2c(C3CC3)nc3cccnc32)C1 (stereo unspecified) | 32µM* | 40µM* | -19% | i
O=C(NCc1ccccn1)c1nc2sccn2c1-c1ccc(C(F)(F)F)cc1 | -98% | u | x | x
O=C(NC[C@H]1Cn2cc(-c3ccccc3)nc2CO1)c1ccccc1 | -18%[138 µM] | -21%[172 µM] | 0%[70.6 µM] | u
Cc1cc(F)ccc1OCC(=O)c1ccc2c(c1)N(C(C)C(=O)NCc1ccc(F)cc1)C(=O)CO2 (stereo unspecified) | u | 45µM* | -9% | i
COCCOc1ccc2c(n1)CCN(C(=O)NCCC(C)C)C2 | -20% | -15% | 4% | 14µM*
COc1ccc(NC(=O)Cn2c(-c3ccc(Cl)cc3)nc(C)c(CCO)c2=O)cc1OC | -14% | i | -4% | i
CN1c2cccnc2CN(CC2CCCCC2)CC[C@H]1CO | 50µM* | u | -2%[70.6 µM] | i
COC(=O)N(C)Cc1cccc(N2CCN(C(C)c3ccccc3)CC2)c1 (stereo unspecified) | u | 45µM* | x | x
COCCNC(=O)CCCN1C(=O)COc2ccc(C(=O)COc3ccc(C(C)(C)C)cc3)cc21 | u | u | -16% | 14µM*
CN1c2cc(C(=O)Nc3ccc4c(c3)OCCO4)ccc2C(=O)N2CCCCCC21 (stereo unspecified) | u | u | -6% | 13µM*
SMILES | NIH3T3 tox | HEK293 tox | NPR1 antag | FLuc inh
CCCCNC(=O)CCCN1C(=O)COc2ccc(C(C)(C)CC)cc21 | u | 45µM* | -1% | i
COc1ccc(CCNC(=O)c2ccc3nnc(-c4cccnc4)n3c2)cc1 | -6% | -8% | x | x
CN(C)CCCC(=O)N1Cc2ccccc2CC2(CCCCN2Cc2ccccc2)C1 (stereo unspecified) | u | 79µM* | x | x
NCc1ccc(-c2cc(F)cc(F)c2)cc1 | 50µM* | u | x | x
Cc1nn(-c2ccccc2)c2c1C(C(C)C)N(C1CCN(C(=O)c3ccccc3F)CC1)C2=O (stereo unspecified) | u | 45µM* | x | x
COC(=O)CNC(=O)N1CCC2(CC1)N(Cc1ccccc1)C(=O)CS2(=O)=O | -25% | -8% | x | x
Cc1cccc(-c2nc3ccc(C(=O)NCCN4CCOCC4)cc3o2)n1 | u | -18%[172 µM] | x | x
CCc1ccc(NC(=O)C2CCN(C(=O)c3ncn4c3COC(c3ccc(F)cc3)C4)CC2)cc1 (stereo unspecified) | i | -2% | 2% | u
CC(C)c1ccc(CNC(=O)[C@H]2CCC[C@H]2NC(=O)c2ccncc2)cc1 | -16% | -6% | -2% | i
CC(=O)N1CCN(C[C@@H]2C=C(C)[C@H](Cc3nnc(-c4cncn4C)o3)C[C@H]2C(C)C)CC1 | u | u | 1% | i
CN(C)C(=O)NC1CCN(c2nccc(Nc3ccccc3Cl)n2)CC1 | 28µM* | 45µM* | x | x
CN(Cc1nnc(C(=O)N2CCC[C@@H]2c2cccc(F)c2)n1-c1ccccc1)c1ccccc1 | u | u | -3% | i
O=C(CCCc1ccccc1)N1CCCCCC1c1nc(C2CC2)no1 (stereo unspecified) | u | 50µM* | -8% | i
O=C1CC(c2ccccc2)N(Cc2ccncc2)CCCN(C(=O)CCc2ccccc2)CCN1 (stereo unspecified) | -24% | u | -23% | i
COc1cccc(CNC(=O)C2Cn3cccc3C(=O)N2Cc2ccccc2)c1OC (stereo unspecified) | -24% | -18% | -1% | i
COc1ccc(C(=O)N2CCCC(Cc3ncc(C)n3Cc3ccccc3)C2)c(OC)c1 (stereo unspecified) | -7% | -21% | -3% | 22µM*
Cc1cc(C)c(C#N)c(-c2ccc(C(C)N3CCOCC3)cc2)n1 (stereo unspecified) | u | u | u | i
COc1ccc2c(c1)CCCN2C1CNC1 | 1%[174 µM] | 1%[230 µM] | x | x
O=C(c1nc2cccnc2n(C2CCCC2)c1=O)N1CCN([S+](=O)([O-])c2cccs2)CC1 | -22% | u | x | x
Cc1cc(C)cc(-c2ccc(C=O)cc2)c1 | u | 126µM* | x | x
Cc1ccc(C(=O)NC2CCN(Cc3cccc(-c4ccc(F)c(F)c4)c3)CC2)cc1 | 35µM* | u | x | x
COc1cccc(C(=O)N2CCC(N3C(=O)c4c(c(C)nn4-c4ccccc4)C3C)CC2)c1 (stereo unspecified) | u | 40µM* | x | x
CC(C)(C)C(=O)N1CCC2(CC1)CC(c1cccc(C(F)(F)F)c1)=NO2 | -26% | u | x | x
CCCCn1c(=O)c(C(=O)N2CCN(C(=O)c3ccc(OC)cc3)CC2)nc2cccnc21 | u | -20% | x | x
CC(C)C1=NOC2(CCN(C(=O)c3ccc4c(c3)OCO4)C2)C1 (stereo unspecified) | 79µM* | -30% | x | x
O=C(NCc1cccc(C(F)(F)F)c1)C1CCCN(c2ccnc3ccnn23)C1 (stereo unspecified) | u | 45µM* | x | x
COc1ccc(NC(=O)Cc2c[nH]c3ncc(-c4cnn(C)c4)cc23)cn1 | 50µM* | -9%[172 µM] | -1%[70.6 µM] | i
COCCNC(=O)c1cc(-c2ccc(F)cc2)c2nncn2n1 | -15%[138 µM] | -3%[172 µM] | x | x
COc1ccccc1-c1cccc(CN2CCCC(C(=O)NCCc3ccc(F)cc3)C2)c1 (stereo unspecified) | 32µM* | u | x | x
COc1ccc(F)cc1-c1cccc(C(=O)NCCNC(=O)c2cccc(Cl)c2)c1 | u | 20µM* | x | x
